In article PMC5540273 (PLoS ONE, 2017):

Legend:
Conditions in all cases: concentration: 1 μM, replicates: in singlicate; n = 1
[1] = tested on: T1, RSK2(Kin.Dom.2-C-terminal)
T1 construct: gene RPS6KA3

[2] = tested on: T2, RSK3(Kin.Dom.1-N-terminal)
T2 construct: gene RPS6KA2

[3] = tested on: T3, RSK3(Kin.Dom.2-C-terminal)
T3 construct: gene RPS6KA2

[4] = tested on: T4, RSK4(Kin.Dom.1-N-terminal)
T4 construct: gene RPS6KA6

[5] = tested on: T5, RSK4(Kin.Dom.2-C-terminal)
T5 construct: gene RPS6KA6

[6] = tested on: S6K1
[7] = tested on: SBK1
[8] = tested on: SGK2
[9] = tested on: SGK3
[10] = tested on: SGK
[11] = tested on: SIK2
[12] = tested on: SIK
[13] = tested on: SLK
[14] = tested on: T6, SNARK
T6 construct: gene NUAK2

[15] = tested on: SNRK
[16] = tested on: SRC
[17] = tested on: SRMS
[18] = tested on: SRPK1
[19] = tested on: SRPK2
[20] = tested on: SRPK3
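Further: KINOMEscan kinase panel screen.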

Structure (SMILES)	%Inh [1] [%]	%Inh [2] [%]	%Inh [3] [%]	%Inh [4] [%]	%Inh [5] [%]	%Inh [6] [%]	%Inh [7] [%]	%Inh [8] [%]	%Inh [9] [%]	%Inh [10] [%]	%Inh [11] [%]	%Inh [12] [%]	%Inh [13] [%]	%Inh [14] [%]	%Inh [15] [%]	%Inh [16] [%]	%Inh [17] [%]	%Inh [18] [%]	%Inh [19] [%]	%Inh [20] [%]
COC(=O)c1c(-c2ccccc2)c2cc(C(=O)O)ccc2c(=O)n1Cc1ccccc1	0	0	0	0	5	0	0	25	5	23	0	0	16	5	0	0	0	0	0	0
Nc1ncnc2[nH]c(-c3ccccc3)nc12 [AH5015]	6	0	0	9	34	22	78	5	18	21	5	0	14	3	100	29	2	12	0	0
O=C(Nc1n[nH]c2nc(-c3nccs3)c(Br)cc12)C1CC1 [SB-742251]	0	19	0	0	2	6	1	12	0	0	0	6	0	0	0	0	0	19	21	0
CC(C)(C)c1ccc(C(=O)Nc2cn3cc(Cl)ccc3n2)cc1	28	0	23	45	22	0	0	6	0	8	0	4	24	0	0	0	0	0	0	0
CS(=O)(=O)c1ccc(-c2c(-c3ncn[nH]3)sc(N3CCOCC3)c2C#N)cc1	0	0	98	0	100	10	0	0	24	0	0	39	3	0	7	0	0	0	0	0
Cn1cncc1-c1ccc2ncnc(Nc3ccc(OCc4ccccc4)cc3)c2c1 [GW320571]	20	23	0	19	0	2	28	0	0	0	13	6	19	0	86	2	0	0	0	25
Cn1ccc2ncnc(Oc3ccc(NC(=O)Nc4ccccc4)cc3)c21	0	12	0	0	0	0	0	7	28	1	27	0	22	19	33	11	0	0	0	9
Cc1c(Cn2ccn3c(=O)cc(N4CCOCC4)nc23)cccc1C(F)(F)F [GSK2289044]	23	0	6	0	11	0	14	0	4	0	0	0	13	5	0	0	0	12	0	0
Cc1cccc(-c2nc(C)cc(Nc3ccncc3)n2)n1 [GSK257997]	22	0	0	0	0	1	4	0	6	0	0	0	42	4	0	0	0	35	0	11
